Data from PubChem BioAssay (NCATS).
Results filed as inconclusive are left out. Entries that show only a call come without a potency. Calls of active or inactive are those of the source. Unless noted, the call rests on the fitted dose curve; in most records, active means well fitted curve in the direction sought with a large enough effect; inconclusive means small, poorly fitted or top-dose-only effect, or another doubt; inactive means no such curve, though single readings can be large; an effect the other way counts as inactive or inconclusive.

What was measured:
[1] = NCATS anti-infectives library activity on HEK293 viability as a counter-qHTS vs the C. elegans viability qHTS (AID 1745854);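 further: HEK293 cells exposed to compounds for 24 hr before the viability read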
Method in brief: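 Cytotoxicity in human HEK293 cells is measured by ATP-dependent CellTiter-Glo luminescence following a 24 hr incubation with titrated library compounds at 37C. Top final concentration is 41.7 uM.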

[2] = target: Glutathione peroxidase 1 (Homo sapiens) (UniProt P07203); experiment: Primary qHTS Assay for Inhibitors of Recombinant Selenoprotein Glutathione Peroxidase 1 (GPX1) (AID 1845191); further: nearly all actives have a fitted effect of over 65% in size; further: potency means the concentration at half of the fitted maximal effect
Method in brief: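 GR-coupled assay: compounds preincubated 30 min at room temperature with GPX1, then reaction started with CHP; final 10 nM GPX1, 1 mM GSH, 0.5 mM CHP, 0.5 mM NADPH, 100 nM GR, 0.01% BSA, pH 7.5 Tris buffer. NADPH fluorescence (340/450 nm) read at 0 and 15 min.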

[3] = target: Luciferin 4-monooxygenase (Photinus pyralis) (UniProt P08659); experiment: Primary firefly luciferase (FLuc) qHTS assay for identification of artifact compounds. (AID 1845220); further: nearly all actives have a fitted effect of over 60% in size; further: potency means the concentration at half of the fitted maximal effect
Method in brief: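 D-luciferin and ATP (10 uM each, final) in Tris acetate buffer pH 7.6 were incubated with compounds for 15 min at room temperature. The reaction was started with 10 nM Photinus pyralis luciferase and luminescence read after 5 min. Percent inhibition was fitted to a 4-parameter Hill equation.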

[4] = target: Phospholipid hydroperoxide glutathione peroxidase GPX4 (Homo sapiens) (UniProt P36969); experiment: Primary qHTS Assay for Inhibitors of Recombinant Selenoprotein Glutathione Peroxidase 4 (GPX4) (AID 1845192); further: nearly all actives have a fitted effect of over 65% in size; further: potency means the concentration at half of the fitted maximal effect
Method in brief: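 GR-coupled assay: recombinant GPX4 preincubated 30 min with compound at room temperature; final 200 nM GPX4, 1 mM GSH, 0.5 mM cumene hydroperoxide, 0.5 mM NADPH, 100 nM GR, 0.01% BSA, pH 7.5 Tris. NADPH fluorescence (340/450 nm) read at 0 and 15 min.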

[5] = target: Catechol O-methyltransferase (Homo sapiens) (UniProt P21964); experiment: Confirmatory Screen for Target Class Profiling of Small Molecule Inhibitors of Methyltransferases (AID 1745852; calls by dose curve; further: potency means the concentration at half of the fitted maximal effect); settings: MTase-Glo luminescence, SAH detection, recombinant enzyme; measured here: COMT max response; stronger effect = lower value
[6] = target: Guanidinoacetate N-methyltransferase (Homo sapiens) (UniProt Q14353); experiment: as above; settings: MTase-Glo luminescence, SAH detection, recombinant enzyme; activity change, negative = inhibition: at 57.3 µM (top of the series)
[7] = target: Nicotinamide N-methyltransferase (Homo sapiens) (UniProt P40261); experiment: as above; settings: MTase-Glo luminescence, SAH detection, recombinant enzyme; measured here: NNMT max response; stronger effect = lower value
[8] = target: Phenylethanolamine N-methyltransferase (Homo sapiens) (UniProt P11086); experiment: as above; settings: MTase-Glo luminescence, SAH detection, recombinant enzyme; measured here: PNMT max response; stronger effect = lower value
[9] = target: Rap guanine nucleotide exchange factor 4 (Homo sapiens) (UniProt Q8WZA2); experiment: Confirmatory qHTS for antagonist of cAMP-regulated guanine nucleotide exchange factor 4 (EPAC2) (AID 1645885); further: nearly all actives have a fitted effect of over 25% in size
[10] = Viability counterscreen for agonist of constitutive androstane receptor (CAR) against the NCATS DSHEA and TCM libraries (AID 1794838);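 further: HepG2 cells with CYP2B6 reporter and hCAR plus 0.75 µM PK11195 antagonist; potency means the concentration at half of the fitted maximal effect; cells exposed to compound for 24 h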
Method in brief: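 Multiplexed counterscreen: after 24 h compound exposure with 0.75 uM PK11195, HepG2-CYP2B6-hCAR viability was quantified fluorimetrically (CellTiter-Fluor, 405/540 nm) prior to the ONE-Glo luciferase read.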

[11] = HepG2 viability counterscreen (readout 2: ATP content) against the NCATS DSHEA and TCM libraries (AID 1794840);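 further: HepG2 cells exposed to substances for about 24 h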
Method in brief: (§1)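 After HepG2 cells attach for ~4 h, substances are added and incubated ~24 h at 37C, 5% CO2. GF-AFC fluorescence then CellTiter-Glo luminescence give protease and ATP readouts.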

[12] = HepG2 viability counterscreen (readout 1: protease activity) against the NCATS DSHEA and TCM libraries (AID 1794841);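 further: cells exposed to compounds for about 24 h before the protease read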
Method in brief: as §1

Sequence of Glutathione peroxidase 1 (Homo sapiens) (P07203 whole entry, looked up): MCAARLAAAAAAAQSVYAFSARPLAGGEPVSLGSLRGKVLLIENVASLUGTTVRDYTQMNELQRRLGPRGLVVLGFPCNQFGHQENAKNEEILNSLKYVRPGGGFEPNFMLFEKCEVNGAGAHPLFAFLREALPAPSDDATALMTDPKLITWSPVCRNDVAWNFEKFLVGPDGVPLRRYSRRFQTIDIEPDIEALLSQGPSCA
Sequence of Nicotinamide N-methyltransferase (Homo sapiens) (P40261 whole entry, looked up): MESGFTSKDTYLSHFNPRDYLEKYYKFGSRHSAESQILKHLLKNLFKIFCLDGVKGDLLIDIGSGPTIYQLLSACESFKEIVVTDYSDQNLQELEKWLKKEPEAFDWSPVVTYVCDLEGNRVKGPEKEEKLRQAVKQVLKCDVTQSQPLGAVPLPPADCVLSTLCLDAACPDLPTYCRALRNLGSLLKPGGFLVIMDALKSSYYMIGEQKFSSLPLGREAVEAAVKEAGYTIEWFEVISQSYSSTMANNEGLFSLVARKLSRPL
Sequence of Phenylethanolamine N-methyltransferase (Homo sapiens) (P11086 whole entry, looked up): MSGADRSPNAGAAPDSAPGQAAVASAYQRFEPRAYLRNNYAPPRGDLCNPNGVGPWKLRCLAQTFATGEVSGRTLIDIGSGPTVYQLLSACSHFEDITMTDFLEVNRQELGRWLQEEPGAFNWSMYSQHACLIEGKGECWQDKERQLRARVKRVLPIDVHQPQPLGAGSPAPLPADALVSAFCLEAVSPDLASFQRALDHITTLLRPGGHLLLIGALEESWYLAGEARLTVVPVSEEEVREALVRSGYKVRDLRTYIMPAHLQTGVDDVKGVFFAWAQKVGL
Sequence of Catechol O-methyltransferase (Homo sapiens) (P21964 whole entry, looked up): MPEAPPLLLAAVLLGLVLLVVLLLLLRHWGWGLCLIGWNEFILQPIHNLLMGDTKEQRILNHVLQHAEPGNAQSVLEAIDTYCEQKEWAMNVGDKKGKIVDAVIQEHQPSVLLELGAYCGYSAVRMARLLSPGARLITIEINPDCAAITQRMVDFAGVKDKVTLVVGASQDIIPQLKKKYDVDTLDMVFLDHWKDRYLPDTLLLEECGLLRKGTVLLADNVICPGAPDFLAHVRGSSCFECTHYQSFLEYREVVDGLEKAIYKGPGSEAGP
Sequence of Phospholipid hydroperoxide glutathione peroxidase GPX4 (Homo sapiens) (P36969 whole entry, looked up): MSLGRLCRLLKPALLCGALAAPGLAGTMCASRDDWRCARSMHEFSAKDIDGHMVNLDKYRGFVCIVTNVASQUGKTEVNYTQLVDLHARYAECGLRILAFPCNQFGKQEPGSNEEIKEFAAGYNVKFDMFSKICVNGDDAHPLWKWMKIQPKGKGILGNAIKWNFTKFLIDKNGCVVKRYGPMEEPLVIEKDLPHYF
Sequence of Rap guanine nucleotide exchange factor 4 (Homo sapiens) (Q8WZA2 whole entry, looked up): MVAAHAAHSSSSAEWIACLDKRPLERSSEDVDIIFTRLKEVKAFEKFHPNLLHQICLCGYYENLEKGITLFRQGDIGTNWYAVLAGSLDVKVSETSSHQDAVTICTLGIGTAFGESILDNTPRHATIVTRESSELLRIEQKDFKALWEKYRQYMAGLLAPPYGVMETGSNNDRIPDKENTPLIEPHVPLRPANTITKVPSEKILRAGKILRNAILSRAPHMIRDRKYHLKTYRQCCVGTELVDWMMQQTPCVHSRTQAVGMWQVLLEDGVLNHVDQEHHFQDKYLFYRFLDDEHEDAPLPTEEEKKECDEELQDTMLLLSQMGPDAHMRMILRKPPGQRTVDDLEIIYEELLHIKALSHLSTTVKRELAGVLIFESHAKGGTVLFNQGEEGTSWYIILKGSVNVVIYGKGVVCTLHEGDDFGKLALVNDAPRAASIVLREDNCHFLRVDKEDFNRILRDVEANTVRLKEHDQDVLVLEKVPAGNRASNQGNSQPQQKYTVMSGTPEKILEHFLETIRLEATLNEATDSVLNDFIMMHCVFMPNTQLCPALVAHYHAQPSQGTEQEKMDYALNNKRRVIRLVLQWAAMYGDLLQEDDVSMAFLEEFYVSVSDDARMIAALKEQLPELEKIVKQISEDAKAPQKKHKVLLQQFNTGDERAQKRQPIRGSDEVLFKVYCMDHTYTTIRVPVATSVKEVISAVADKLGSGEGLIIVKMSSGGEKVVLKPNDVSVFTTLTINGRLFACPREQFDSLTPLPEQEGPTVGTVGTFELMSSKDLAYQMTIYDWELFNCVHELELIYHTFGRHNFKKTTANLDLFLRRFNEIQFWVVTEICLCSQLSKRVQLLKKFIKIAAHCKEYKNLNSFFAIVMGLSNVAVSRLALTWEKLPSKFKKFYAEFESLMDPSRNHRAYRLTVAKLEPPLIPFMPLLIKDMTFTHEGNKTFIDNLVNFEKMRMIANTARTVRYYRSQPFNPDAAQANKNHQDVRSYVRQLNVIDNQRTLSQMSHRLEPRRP

COc1ccc(-c2nc3ccc(C4=NNC(=O)CC4C)cc3[nH]2)cc1 (centres undefined)
outcome [1]: inactive | Potency [2]: inactive | Potency [3]: 10.7 µM (active)

Nc1ncnc2c1ncn2[C@@H]1O[C@H](CO)[C@@H](O)[C@@H]1O
outcome [1]: inactive | Potency [2]: inactive | Potency [4]: inactive

Cc1ccc2c(c1)c1c(n2CCc2ccc(C)nc2)CCN(C)C1
activity [5]: -6.68% | activity change, negative = inhibition [6]: -3.88% | activity [7]: -13.3% | activity [8]: -2.48% | Potency [3]: inactive

CN1CCc2c(n(Cc3ccc(C(=O)NO)cc3)c3ccccc23)C1
activity [5]: 0% | activity change, negative = inhibition [6]: 0.311% | activity [7]: -0.568% | activity [8]: 4.88% | Potency [2]: inactive | Potency [4]: inactive | Potency [3]: inactive

Cc1cc2nc3c(=O)[nH]c(=O)nc-3n(CC(O)C(O)C(O)CO)c2cc1C (centres undefined)
Potency [9]: inactive | Potency [10]: 25.1 µM (active) | outcome [11]: inactive | outcome [12]: inactive | Potency [2]: inactive | Potency [4]: inactive

COc1ccc2ccc(=O)oc2c1CC=C(C)C
outcome [1]: inactive

CC(C)(F)C[C@H](N[C@@H](c1ccc(-c2ccc(S(C)(=O)=O)cc2)cc1)C(F)(F)F)C(=O)NC1(C#N)CC1
outcome [1]: inactive | Potency [2]: inactive | Potency [4]: inactive

Fc1ccc(CNc2ncnc3ccc(F)cc23)cc1
outcome [1]: inactive | Potency [2]: inactive | Potency [4]: inactive | Potency [3]: inactive

CCN1CCC(n2cc(CNc3cc(Cl)c4ncc(C#N)c(Nc5ccc(F)c(Cl)c5)c4c3)nn2)CC1
activity [5]: -89.7% | Potency [6]: 10.8 µM (active) | activity [7]: -81.6% | activity [8]: -91.4% | Potency [2]: 1.15 µM (active) | Potency [4]: inactive | Potency [3]: inactive

Nc1[nH]nc2nnc(-c3c(-c4ccccc4)nn4ccccc34)cc12
activity [5]: -90.6% | Potency [6]: 19.2 µM (active) | activity [7]: -76.8% | activity [8]: -92.5% | Potency [2]: inactive | Potency [3]: inactive

CNC(=O)c1ccc2c(C(=Nc3cccc(CN(C)C)c3)c3ccccc3)c(O)[nH]c2c1
activity [5]: -17.1% | activity change, negative = inhibition [6]: -9.55% | activity [7]: -21.7% | activity [8]: -16.3% | Potency [4]: inactive | Potency [3]: inactive

COc1cc2c(cc1Cc1cccc(Cl)c1F)c(=O)c(C(=O)O)cn2[C@H](CO)C(C)C
outcome [1]: inactive | Potency [2]: inactive | Potency [4]: 11.2 µM (active)
